For 40 molecules, Potency results are on record in PubChem BioAssay (Tox21).

Several values for one entry are separate records, joined by “and”; a condition that tells them apart may be missing. Equal values may be shown once. Inconclusive results are not listed. Entries that show only a call come without a potency. Activity calls are given as the source filed them. Calls come from the whole dose curve; as a rule, active = well fitted cell-killing curve with a large enough effect in the repeat runs; inconclusive = weak or mixed curves, or effect the other way; inactive = flat fitted curve, though single readings scatter.
Potency is the fitted concentration of half-maximal effect.

A short description of this test: qHTS assay to identify small molecule agonists of the constitutive androstane receptor (CAR) signaling pathway - cell viability counter screen (AID 1224836). Note: nearly all actives have a fitted effect of over 45% in size. Conditions: HepG2-CYP2B6-hCAR viability, CellTiter-Fluor, 23 h, PK11195 added to every well; series mostly up to 92.4 µM. The text has this:
U.S. Tox21 Program National Center for Advancing Translational Sciences [NCATS] NIH Chemical Genomics Center [NCGC] U.S. Environmental Protection Agency [EPA] National Institutes of Environmental Health Sciences [NIEHS] National Toxicology Program [NTP] U.S. Food and Drug Administration [FDA] Tox21 Assay Overview: The constitutive androstane receptor (CAR) is a nuclear receptor which regulates multiple drug metabolizing enzymes (DMEs) and transporters. Activating CAR will generally increase the transcription and subsequent translation of CYP2B6 and CYP3A4. These two DMEs represent about 50% of the drug metabolizing potential in the body. […] Recently, there have also been studies performed indicating CARs role in energy metabolism and cancer therapy. Therefore, inducing CARs activity could have a potential effect on diabetes and cancer. Identifying environmental toxins and compounds which modulate CAR, through the use of the Tox21 10K compound collection, will be an important step in determining the toxicity and potential therapeutic effects these factors will have on the human body. To differentiate true CAR agonists from cytotoxic substances, the assay is multiplexed with a cell viability assay.
Tox21 Assay Protocol Summary: A double-stable (hCAR and CYP2B6-2.2kb) transfected cell line, derived from human hepatoma (HepG2) cells, was utilized for the duration of the quantitative high-throughput screens. The HepG2-CYP2B6-hCAR cells were dispensed at 2500 cells/4 uL/well in 1536-well white solid bottom plates using a Multidrop Combi. After the assay plates were incubated at 37 C/5% CO2 for 4 hrs, 23 nL of compounds at 15 concentrations (from 5-48 columns) or positive control (from 1 to 4 columns) were transferred to the assay plates using a Pintool station. One uL of PK11195 (final concentration = 0.75 uM) was added, using a Flying Reagent Dispenser, inside each well. After a 23 hr incubation period at 37 C/5% CO2, 1 uL of CellTiter-Fluor reagent was added into each well of the assay plates using a Flying Reagent Dispenser. The fluorescence intensity in the plates was then measured using a ViewLux plate reader.
On the technique in general: In qHTS, concentration-response curves come from the screen itself.
For `CCN(CC)N=O`, the Potency result was “inactive”.

Regarding `C=CCc1ccc(OC)cc1`, the Potency entry is “inactive”. The entry for `NCc1cccnc1` is “inactive”.

Consider `O=[N+]([O-])c1cccc2ccccc12`, for which the Potency result was “inactive”. `CC(C)N(C(=O)SCC(Cl)=C(Cl)Cl)C(C)C`: the Potency result was “inactive”.

Turning to `O=c1oc2ccccc2c(O)c1C(CC(O)c1ccc(-c2ccc(Br)cc2)cc1)c1ccccc1` (stereo not given), the Potency entry was “inactive”. Regarding `O=[N+]([O-])c1ccc(O)c([N+](=O)[O-])c1`, the Potency is 30.8 µM (active).

Take `CCCCCCCCOC(=O)c1ccccc1C(=O)OCCCCCCCC`: the Potency result was “inactive”.

With `COC(=O)c1sccc1S(=O)(=O)NC(=O)Nc1nc(C)nc(OC)n1`, the Potency entry is “inactive”. On to `c1cc(OCC2CO2)ccc1Cc1ccc(OCC2CO2)cc1` (stereo not given), for which the Potency entry was “inactive”. `O=C(NC(=O)c1c(F)cccc1F)Nc1ccc(Cl)cc1`: the Potency result is “inactive”. `N#CCCCl`: the Potency entry is “inactive”.

As for `CC(C)(OOC(C)(C)c1ccccc1)c1ccccc1`, the Potency entry is “inactive”. Turning to `Nc1ccc(Cl)c(Cl)c1`, the Potency entry was “inactive”. Regarding `Nc1ccc(Cl)cc1N`, the Potency was 4.33 µM (active). For `CCOCN(C(=O)CCl)c1c(C)cccc1CC` the value was “inactive”; for `CC1(C)C(C=C(Cl)Cl)C1C(=O)OC(C#N)c1cccc(Oc2ccccc2)c1` (stereo not given), “inactive”. Consider `CC(O)CCO` (stereo not given), for which the Potency result is “inactive”. The entry for `N[C@@H](Cc1ccc(N(CCCl)CCCl)cc1)C(=O)O` is “inactive”; for `Cc1ccccc1[N+](=O)[O-]` it is “inactive”; for `Oc1ccc(-c2ccccc2)cc1` it is “inactive”. Consider `Cc1cc(Cl)ccc1OCCCC(=O)O`, for which the Potency entry was “inactive”. For `CC(C)=CC1C(C(=O)OCc2coc(Cc3ccccc3)c2)C1(C)C` (stereo not given) the value was “inactive”. On to `C[C@]12CCC(=O)C(O)=C1CC[C@@H]1[C@@H]2CC[C@]2(C)C(=O)CC[C@@H]12`, for which the Potency entry is “inactive”.

As to `CCCCN(CCCC)N=O`, the Potency entry was “inactive”. With `O=S(=O)(Oc1ccc(Cl)cc1)c1ccc(Cl)cc1`, the Potency result was “inactive”. Regarding `Cc1cc(C)cc(C)c1`, the Potency entry is “inactive”. For the molecule `CCc1cccc(CC)c1N(COC)C(=O)CCl`, the Potency entry is “inactive”. Consider `Oc1cc(Cl)ccc1Cl`, for which the Potency result was “inactive”. `Nn1cnnc1`: the Potency entry was “inactive”. On to `OCC(O)CO`, for which the Potency result is “inactive”. Regarding `CCOC(=S)S`, the Potency entry was “inactive”. For `c1nc[nH]n1`, the Potency result was “inactive”. `CN(C)C(=O)Nc1ccc(Cl)cc1`: the Potency entry is “inactive”.

As to `O=P(Oc1ccccc1)(Oc1ccccc1)Oc1ccccc1`, the Potency result was “inactive”.

Take `Nc1ccc(-c2ccc(N)c(N)c2)cc1N`: the Potency entry is “inactive”. As for `CCN(N=O)C(N)=O`, the Potency result was “inactive”. As to `C1=Cc2cccc3cccc1c23`, the Potency entry was “inactive”.

Take `O=C(Nc1ccc(Br)cc1)c1cc(Br)cc(Br)c1O`: the Potency is 27.2 µM (active) and 16.8 µM (active). Regarding `c1ccc(P(c2ccccc2)c2ccccc2)cc1`, the Potency entry is “inactive”.
